# Measurements reported in PubChem BioAssay (NCI).
# About 83,000 compounds went through this panel and 20% of them were active in at least one assay; those are over-represented in the sample as a whole.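 Cells were grown in 96-well plates and exposed to the test compound at a single concentration for 48 hours; results are reported as percent growth, with values below 10 considered active.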 Values without a mark were called inactive. The source made the active and inactive calls.
# Columns and labels:
# Experiment in all cases: NCI-60 one-dose screen, 48 h (100 = growth as untreated, 0 = no growth, -100 = all killed)
# Conditions in all cases: 10 µM unless noted
# NCI-H23 lung = test system: NCI-H23 lung
# NCI-H226 lung = test system: NCI-H226 lung
# NCI-H322M lung = test system: NCI-H322M lung
# HOP-62 NSCLC = test system: HOP-62 NSCLC
# NCI-H460 lung = test system: NCI-H460 lung
# NCI-H522 lung = test system: NCI-H522 lung
# A549/ATCC NSCLC = test system: A549/ATCC NSCLC
# 786-0 renal = test system: 786-0 renal
# COLO 205 colon = test system: COLO 205 colon
# DU-145 prostate = test system: DU-145 prostate
# MALME-3M melanoma = test system: MALME-3M melanoma
# MDA-MB-231 breast = test system: MDA-MB-231 breast
# RXF 393 renal = test system: RXF 393 renal
# SF-268 CNS = test system: SF-268 CNS
# SF-295 CNS = test system: SF-295 CNS
# UACC-257 melanoma = test system: UACC-257 melanoma
# M14 melanoma = test system: M14 melanoma
# HCT-15 colon = test system: HCT-15 colon
# K-562 leukemia = test system: K-562 leukemia
# SF-539 CNS = test system: SF-539 CNS
Compound,growth (NCI-H23 lung) [%],growth (NCI-H226 lung),growth (NCI-H322M lung) [%],growth (HOP-62 NSCLC),growth (NCI-H460 lung),growth (NCI-H522 lung),growth (A549/ATCC NSCLC) [%],growth (786-0 renal),growth (COLO 205 colon),growth (DU-145 prostate) [%],growth (MALME-3M melanoma) [%],growth (MDA-MB-231 breast),growth (RXF 393 renal),growth (SF-268 CNS) [%],growth (SF-295 CNS) [%],growth (UACC-257 melanoma) [%],growth (M14 melanoma) [%],growth (HCT-15 colon) [%],growth (K-562 leukemia) [%],growth (SF-539 CNS) [%]
Cc1c(C(N)=O)sc2c1c(=O)n(Cc1ccccc1)c1nnc(S(=O)(=O)CC(=O)Nc3ccc(Cl)cc3)n21,43.2,-4.71% (active),34.8,-26.9% (active),-20.8% (active),16.9%,28.5,3.47% (active),47.2%,43.9,30,20.5%,41.8%,73.6,35.1,47.4,45.2,73.1,–,–
CCC1(c2ccccc2)Oc2ccccc2-n2c(C#N)c3ccccc3c2C1=O (stereo unspecified),97.2,110%,90.3,93.6%,105%,77.5%,93.6,93.9%,106%,114,–,98.5%,–,101,93.3,90.5,94.3,94,86.7,105
Cc1nc2cc(NC(=O)CN3CCN(CCN4C(=O)c5cccc6cccc(c56)C4=O)CC3)ccc2s1,60.9,48.6%,69.3,60%,26.5%,53.2%,37.6,51.4%,47.1%,56.8,70.6,72.2%,47.8%,46.2,48.3,76.8,89,45,–,59.4
CCCCCCC/C(=N\N=C(N)N)c1ccc(O)cc1,57.5,-8.37% (active),56.9,43.9%,26.7%,47.7%,51.9,63.1%,-88.8% (active),53.4,50.6,-22.5% (active),-35.5% (active),45,55.7,27.1,24.9,64,–,63.5
CC1(C)OC(=O)C(=Cc2ccccc2Br)C(=O)O1,101,96.9%,101,106%,102%,88.8%,103,103%,109%,116,–,109%,–,104,99.7,95.3,–,88.6,87.4,91.9
c1ccc(-c2nn[nH]n2)c(-c2ccc(CN3CCN(c4nsc5ccccc45)CC3)cc2)c1,85.7,105%,96.7,110%,98.4%,69%,98.6,110%,114%,97.5,108,88.6%,113%,98.3,94.1,99.8,108,82.9,–,–
COc1cc2c(C#N)n3c(c2cc1OC)C(=O)C(c1ccccc1)Oc1ccccc1-3 (stereo unspecified),20.5,21.8%,85.5,53.8%,66.9%,-32.4% (active),11.5,48.5%,80.3%,72.8,–,64.1%,–,43,28.4,89.3,44.7,31.5,29.7,83.5
COc1ccc(/C=C/C(=O)Nc2cccnc2Nc2ccc(F)cc2)cc1,93.6,85.5%,101,117%,108%,92.5%,84.6,95.6%,109%,118,122,91.7%,102%,112,87.9,97.9,103,102,–,93.7
COc1ccc(C(=O)/C=C/c2c(Cl)nc3c(c(C)nn3-c3ccccc3)c2-c2ccc(Br)cc2)cc1,105,97.3%,109,104%,106%,98.6%,104,91.5%,111%,112,102,105%,101%,103,103,108,100,–,–,–
CC1=CSC2=NCCN12,104,112%,118,108%,109%,100%,105,104%,107%,108,–,122%,121%,102,132,116,108,109,101,95.8
COc1cc(/C=C/C(=O)Nc2ccc3c(c2)/C(=C\c2cccn2C)C(=O)N3)cc(OC)c1OC,57,67.3%,61.2,45.5%,55.4%,5.66% (active),37.5,54.8%,53.7%,63,–,36.5%,–,69.3,38.3,62,49.5,32.5,28.4,56.7
Cc1c(C(N)=O)sc2ncn(Cc3ccccc3)c(=O)c12,101,96.8%,79,95.4%,108%,103%,85.7,96.1%,–,113,120,102%,106%,104,–,163,105,–,97.1,94.6
O=C(CSc1nc2c(n1Nc1ccccc1)-c1ccccc1SC2)Nc1nc(-c2ccc(Cl)cc2)cs1,53,92%,91.1,62.3%,77%,65.2%,25.7,71.5%,–,73.5,64.2,75.1%,98.8%,47.2,45.3,89.5,59.9,77.4,78,70.2
O=C1OC(c2ccc(-c3ccccc3)cc2)=C/C1=C/c1cccs1,88.6,63.6%,99.7,101%,105%,63%,83.6,90.3%,–,103,98.2,75.3%,84.6%,88.5,95.8,106,–,98.1,87.8,106
CC12CCCCC1C(C(N)=O)C(=O)O2 (stereo unspecified),101,118%,104,109%,110%,108%,106,101%,112%,–,120,101%,–,–,109,107,–,106,102,112
CCOC(=O)C(C(C)=O)c1nc2sc3cc(Cl)ccc3n2c(=N)c1C#N (stereo unspecified),78.2,43%,105,102%,96.1%,95.2%,90.7,84.5%,–,109,52.5,62.4%,50.8%,64.6,74.7,72.6,77.8,122,87.4,99.9
Cc1nn(-c2ccc(Cl)cc2)c2nc3c(nc12)c(=O)oc1ccccc13,100,128%,116,107%,109%,101%,95.4,98.1%,123%,118,108,110%,136%,104,92.7,104,–,103,–,–
